The values that follow come from PubChem BioAssay (NCATS).

Test [1] in a line: qHTS of pediatric cancer cell lines to identify multiple opportunities for drug repurposing: Primary screen for A673 cells (AID 1347092). Further: nearly all actives have a fitted effect of over 45% in size. Further: potency means the concentration at half of the fitted maximal effect. Put shortly: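 A673 cells (500-1,000 cells/well in growth media) were pre-incubated 5 h at 37 degrees C, then exposed to compounds for 48 h. Viability was read as CellTiter-Glo luminescence; concentration-response curves came directly from the primary screen.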

A short description of test [2]: qHTS of pediatric cancer cell lines to identify multiple opportunities for drug repurposing: Primary screen for BT-37 cells (AID 1347094). Further: potency means the concentration at half of the fitted maximal effect. The procedure, abridged: (§1)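 Primary screen of approved and investigational compounds on cells in growth media at 37 degrees C, 5% CO2. MIPE set at 11-point and NPC set at 8-point dilutions; viability scored by ATP-based luminescence at 48 hours.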

Test [3] in a line: qHTS of pediatric cancer cell lines to identify multiple opportunities for drug repurposing: Primary screen for NB-EBc1 cells (AID 1347095). Further: potency means the concentration at half of the fitted maximal effect. Put shortly:
as §1

Test [4] is described as follows: qHTS of pediatric cancer cell lines to identify multiple opportunities for drug repurposing: Primary screen for U-2 OS cells (AID 1347096). Further: nearly all actives have a fitted effect of over 50% in size. Put shortly:
(§2)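 Viability after 48 h compound treatment at 37C, 500-1,000 cells/well, read as ATP luminescence with CellTiter-Glo. Primary screens used 11-point (MIPE, 0.78 nM-46 µM) or 8-point (NPC, 0.59 nM-46 µM) final concentrations; follow-up screens used 11-point dilutions.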

A short description of test [5]: qHTS of pediatric cancer cell lines to identify multiple opportunities for drug repurposing: Primary screen for Saos-2 cells (AID 1347097). Further: nearly all actives have a fitted effect of over 40% in size. Further: potency means the concentration at half of the fitted maximal effect. Put shortly:
as §1

The nature of test [6]: qHTS of pediatric cancer cell lines to identify multiple opportunities for drug repurposing: Primary screen for SK-N-SH cells (AID 1347098). Further: nearly all actives have a fitted effect of over 65% in size. Further: potency means the concentration at half of the fitted maximal effect. Put shortly:
(§3)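 Cells (500-1,000/well) rested 5 h, then received compounds for 48 h; metabolically active cells were measured by CellTiter-Glo luminescence. Final concentrations spanned up to 46 µM (MIPE, 11-point) or 0.59 nM-46 µM (NPC, 8-point) in primary screens, 11-point in follow-ups.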

The nature of test [7]: qHTS of pediatric cancer cell lines to identify multiple opportunities for drug repurposing: Primary screen for NB1643 cells (AID 1347099). Further: nearly all actives have a fitted effect of over 50% in size. Further: potency means the concentration at half of the fitted maximal effect. The procedure, abridged: as §1
Test [8] is described as follows: qHTS of pediatric cancer cell lines to identify multiple opportunities for drug repurposing: Primary screen for LAN-5 cells (AID 1347100). Further: potency means the concentration at half of the fitted maximal effect. Put shortly: as §2
The nature of test [9]: qHTS of pediatric cancer cell lines to identify multiple opportunities for drug repurposing: Primary screen for BT-12 cells (AID 1347101). Further: nearly all actives have a fitted effect of over 25% in size. Further: potency means the concentration at half of the fitted maximal effect. Put shortly: as §3
Test [10] in a line: qHTS of pediatric cancer cell lines to identify multiple opportunities for drug repurposing: Primary screen for Rh18 cells (AID 1347102). Further: nearly all actives have a fitted effect of over 65% in size. Further: potency means the concentration at half of the fitted maximal effect. The procedure, abridged:
as §2

The nature of test [11]: qHTS of pediatric cancer cell lines to identify multiple opportunities for drug repurposing: Primary screen for OHS-50 cells (AID 1347103). Further: nearly all actives have a fitted effect of over 40% in size. Further: potency means the concentration at half of the fitted maximal effect. The procedure, abridged:
as §3

Test [12] is described as follows: qHTS of pediatric cancer cell lines to identify multiple opportunities for drug repurposing: Primary screen for RD cells (AID 1347104). Further: nearly all actives have a fitted effect of over 55% in size. Further: potency means the concentration at half of the fitted maximal effect. Put shortly:
as §1

A short description of test [13]: qHTS of pediatric cancer cell lines to identify multiple opportunities for drug repurposing: Primary screen for MG 63 (6-TG R) cells (AID 1347105). Further: nearly all actives have a fitted effect of over 50% in size. Further: potency means the concentration at half of the fitted maximal effect. The procedure, abridged:
as §1

Test [14] in a line: qHTS of pediatric cancer cell lines to identify multiple opportunities for drug repurposing: Primary screen for control Hh wild type fibroblast cells (AID 1347106).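 Further: series mostly up to about 46 µM; a drop in luminescence marks cytotoxicity and a rise apparent proliferation; nearly all actives have a fitted effect of over 55% in size.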 The procedure, abridged:
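Cells (500-1,000/well) in growth media were settled 5 h at 37 degrees C, then given compounds for 48 h. Viability was read as CellTiter-Glo luminescence. Primary runs used MIPE at 11 points (0.78 nM-46 µM) and NPC at 8 points (0.59 nM-46 µM); follow-ups used 11 points.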

Test [15] in a line: qHTS of pediatric cancer cell lines to identify multiple opportunities for drug repurposing: Primary screen for Rh30 cells (AID 1347107). Further: series mostly up to about 46 µM; nearly all actives have a fitted effect of over 75% in size. Put shortly: as §2
Test [16] can be described thus: qHTS of pediatric cancer cell lines to identify multiple opportunities for drug repurposing: Primary screen for Rh41 cells (AID 1347108). Further: nearly all actives have a fitted effect of over 70% in size. Further: potency means the concentration at half of the fitted maximal effect. Put shortly:
as §1

Test [17] is described as follows: qHTS of pediatric cancer cell lines to identify multiple opportunities for drug repurposing: Confirmatory screen for NB1643 cells (AID 1347109). Further: nearly all actives have a fitted effect of over 45% in size. Put shortly: as §2
The nature of test [18]: qHTS of pediatric cancer cell lines to identify multiple opportunities for drug repurposing: Confirmatory screen for SK-N-MC cells (AID 1347111).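 Further: cells exposed to compound for 48 h before the readout; nearly all actives have a fitted effect of over 70% in size.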 The procedure, abridged: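 SK-N-MC cells at 500-1,000 cells/well in growth media were pre-incubated 5 h, then exposed to compounds at 11-point dilutions for 48 h at 37 degrees C, 5% CO2. Viability was read as CellTiter-Glo luminescence.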

The nature of test [19]: qHTS of pediatric cancer cell lines to identify multiple opportunities for drug repurposing: Confirmatory screen for BT-12 cells (AID 1347112). Further: nearly all actives have a fitted effect of over 55% in size. The procedure, abridged:
as §2

A short description of test [20]: qHTS of pediatric cancer cell lines to identify multiple opportunities for drug repurposing: Primary screen for SK-N-MC cells (AID 1347093). Further: potency means the concentration at half of the fitted maximal effect. The procedure, abridged:
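Metabolically active cells were quantified by ATP-dependent luminescence (CellTiter-Glo, 15 min at room temperature) following 48 h treatment. Cells had been plated at 500-1,000 per well and settled for 5 h beforehand.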

Each structure is given as a SMILES string. Where “and” joins values, the source holds several entries; their conditions need not be identical. Identical values can stand only once. Inconclusive results are not listed. Calls of active or inactive are those of the source. The call rests on the fitted dose curve; in most records, active means well fitted curve in the direction sought with a large enough effect; inconclusive means small, poorly fitted or top-dose-only effect, or another doubt; inactive means no such curve, though single readings can be large; an effect the other way counts as inactive or inconclusive.

For the compound `Nc1nc2c(ncn2COCCO)c(=O)[nH]1`, the Potency result in [1], in test [2], in [3], in test [4], in test [5] and in test [6] was “inactive” throughout. The Potency result in test [7], in test [8], in test [9], in test [10], in test [11] and in test [12] was “inactive” each time. In addition, the Potency entry in test [13], in [14], in [15], in test [16], in [17] and in test [18] was “inactive” each time. Also, in [19], the Potency result was “inactive”.

`Cn1cnc([N+](=O)[O-])c1Sc1ncnc2nc[nH]c12`: the Potency in [1] is 762 nM (active) and 1.06 µM (active) and 1.18 µM (active); in test [2] it was 994 nM (active) and 1.38 µM (active) and 1.53 µM (active); in [7], 12.1 µM (active); in test [8], 6.79 µM (active) and 5.26 µM (active); in test [11], 1.4 µM (active) and 3.47 µM (active) and 3.06 µM (active). The Potency entry in test [5], in [10], in test [12], in test [13], in test [14] and in test [15] was “inactive” throughout. Besides, the Potency result in [19] is “inactive”.

With `C[C@@H]1CN(Cc2ccc(F)cc2)[C@@H](C)CN1C(=O)c1cc2c(C(=O)C(=O)N(C)C)cn(C)c2cc1Cl`, the Potency is 14.8 µM (active) in test [1], 2.64 µM (active) in test [7], 0.833 µM (active) in [12] and 14.8 µM (active) in [16]. Moreover, the Potency result in test [2] and in [10] was “inactive” in each case.

With `NC(=O)c1cnccn1`, the Potency entry in [1], in test [2], in test [3], in test [4], in test [5] and in test [6] was “inactive” in each case. Besides, the Potency entry in test [7], in test [8], in [9], in test [10], in test [11] and in [12] was “inactive” each time. Besides, the Potency entry in test [13], in test [14], in test [15] and in test [16] was “inactive” in each case.

For the compound `O=C(C=Cc1ccc(/C=C/C(=O)Nc2ccc(C3=NCCN3)cc2)cc1)Nc1ccc(C2=NCCN2)cc1`, the Potency result in test [1], in test [2], in test [3], in [4], in [5] and in test [6] was “inactive” throughout. Also, the Potency result in test [7], in test [8], in test [9], in [10], in test [11] and in test [12] was “inactive” in each case. Also, the Potency result in test [13], in [14], in test [15] and in test [16] was “inactive” throughout.

As for `CC(C)(C)NCC(O)c1ccc(O)c(CO)c1` (stereo not given), the Potency entry in test [1], in test [2], in [3], in test [4], in test [5] and in test [6] was “inactive” in each case. Further, the Potency entry in test [7], in test [8], in [9], in test [10], in test [11] and in [12] was “inactive” each time. Besides, the Potency entry in [13], in test [14], in test [15] and in test [16] was “inactive” in each case.

As to `CCCc1nn(C)c2c(=O)[nH]c(-c3cc(S(=O)(=O)N4CCN(C)CC4)ccc3OCC)nc12`, the Potency result in test [1], in test [2], in test [3], in test [4], in [5] and in test [6] was “inactive” each time. Moreover, the Potency entry in test [8], in test [10], in test [13], in test [14] and in test [15] was “inactive” in each case.

As for `CS(=O)(=O)Oc1ccc2c(NC(N)=O)c(C(=O)c3ccc(Cl)cc3Cl)oc2c1`, the Potency in test [1] was 2.35 µM (active); in test [2], 3.43 µM (active); in test [3], 4.18 µM (active); in [6], 15.2 µM (active); in [7] it was 3.72 µM (active); in test [8] it was 2.09 µM (active). Moreover, the Potency is 2.35 µM (active) in [10], 1.53 µM (active) in test [11], 13.2 µM (active) in test [12] and 18.7 µM (active) in test [13]. The Potency result in test [15] is “inactive”.

For `OC(CN1CCC(Cc2ccc(F)cc2)CC1)c1ccc(Cl)cc1` (stereo not given), the Potency result in test [1], in test [2], in [4], in test [5], in test [8] and in test [9] was “inactive” in each case. For the same compound, the Potency result in test [10], in test [11], in [12], in [13], in test [14] and in [15] was “inactive” in each case. Besides, the Potency result in [16] and in test [19] was “inactive” in each case.

Take `CCCC(CCC)C(=O)O`: the Potency result in [1], in test [2], in [3], in [4], in [5] and in [6] was “inactive” each time. The Potency result in test [7], in [8], in test [9], in test [10], in [11] and in [12] was “inactive” each time. In addition, the Potency result in test [13], in test [14], in test [15] and in test [16] was “inactive” each time.

On to `CCc1cncnc1N1CCN(Cc2nc3ccc(C(F)(F)F)cc3[nH]2)CC1`, for which the Potency in [1] is 29.6 µM (active); in [20], 23.5 µM (active); in test [9], 12.2 µM (active); in [11], 15.3 µM (active). Besides, the Potency result in [4] and in [14] was “inactive” each time.

In the case of `Cc1cc(Nc2nc(N[C@@H](C)c3ncc(F)cn3)ncc2Cl)n[nH]1`, the Potency in test [1] was 1.18 µM (active); in test [2], 15.3 µM (active); in [3], 18.7 µM (active); in [5], 26.4 µM (active); in test [6] it was 15.2 µM (active); in test [7], 1.32 µM (active). For the same compound, the Potency in [9] is 34.3 µM (active); in test [11], 15.3 µM (active); in [12], 16.6 µM (active); in test [13], 11.8 µM (active); in test [16] it was 9.35 µM (active). In addition, the Potency entry in test [14] and in test [15] was “inactive” in each case.

For `COc1ccc(CC2=NN3C([C@@H](CCc4ccccc4)[C@@H](C)O)=NC(C)C3C(=O)N2)cc1OC` (stereo not given in full), the Potency entry in test [1], in [2], in test [3], in test [4], in test [5] and in test [8] was “inactive” each time. Further, the Potency result in test [9], in test [10], in test [11], in test [12], in [13] and in [14] was “inactive” each time.

As for `Cc1[nH]c(=O)c(C#N)cc1-c1ccc2nccn2c1`, the Potency result in test [1], in [2], in test [3], in [4], in [5] and in test [6] was “inactive” in each case. In addition, the Potency entry in test [7], in test [8], in test [9], in [10], in test [11] and in [12] was “inactive” throughout. In addition, the Potency result in test [13], in test [14], in test [15] and in test [16] was “inactive” throughout.

On to `C1COC(NC(C2CC2)C2CC2)=N1`, for which the Potency result in [1], in test [2], in test [3], in [4], in [5] and in [6] was “inactive” each time. The Potency result in test [7], in test [8], in test [9], in test [10], in test [11] and in [12] was “inactive” throughout. Moreover, the Potency result in test [13], in test [14], in [15] and in test [16] was “inactive” in each case.
